Test results as given in paper PMC4336329 (PLoS ONE, 2015).
Hit rate of the full screen: of about 310,000 compounds, about 14,000 (4.5%) showed an effect of 50% or more. The effect is printed as a negative number. This excerpt belongs to a sample that is enriched for strong results.

biological target: human ether-à-go-go-related gene (hERG) potassium channel (human, UniProt Q12809); assay: primary screen, population patch clamp on CHO cells stably expressing hERG; higher = less effect of the substance
Sequence (Q12809 whole entry, looked up): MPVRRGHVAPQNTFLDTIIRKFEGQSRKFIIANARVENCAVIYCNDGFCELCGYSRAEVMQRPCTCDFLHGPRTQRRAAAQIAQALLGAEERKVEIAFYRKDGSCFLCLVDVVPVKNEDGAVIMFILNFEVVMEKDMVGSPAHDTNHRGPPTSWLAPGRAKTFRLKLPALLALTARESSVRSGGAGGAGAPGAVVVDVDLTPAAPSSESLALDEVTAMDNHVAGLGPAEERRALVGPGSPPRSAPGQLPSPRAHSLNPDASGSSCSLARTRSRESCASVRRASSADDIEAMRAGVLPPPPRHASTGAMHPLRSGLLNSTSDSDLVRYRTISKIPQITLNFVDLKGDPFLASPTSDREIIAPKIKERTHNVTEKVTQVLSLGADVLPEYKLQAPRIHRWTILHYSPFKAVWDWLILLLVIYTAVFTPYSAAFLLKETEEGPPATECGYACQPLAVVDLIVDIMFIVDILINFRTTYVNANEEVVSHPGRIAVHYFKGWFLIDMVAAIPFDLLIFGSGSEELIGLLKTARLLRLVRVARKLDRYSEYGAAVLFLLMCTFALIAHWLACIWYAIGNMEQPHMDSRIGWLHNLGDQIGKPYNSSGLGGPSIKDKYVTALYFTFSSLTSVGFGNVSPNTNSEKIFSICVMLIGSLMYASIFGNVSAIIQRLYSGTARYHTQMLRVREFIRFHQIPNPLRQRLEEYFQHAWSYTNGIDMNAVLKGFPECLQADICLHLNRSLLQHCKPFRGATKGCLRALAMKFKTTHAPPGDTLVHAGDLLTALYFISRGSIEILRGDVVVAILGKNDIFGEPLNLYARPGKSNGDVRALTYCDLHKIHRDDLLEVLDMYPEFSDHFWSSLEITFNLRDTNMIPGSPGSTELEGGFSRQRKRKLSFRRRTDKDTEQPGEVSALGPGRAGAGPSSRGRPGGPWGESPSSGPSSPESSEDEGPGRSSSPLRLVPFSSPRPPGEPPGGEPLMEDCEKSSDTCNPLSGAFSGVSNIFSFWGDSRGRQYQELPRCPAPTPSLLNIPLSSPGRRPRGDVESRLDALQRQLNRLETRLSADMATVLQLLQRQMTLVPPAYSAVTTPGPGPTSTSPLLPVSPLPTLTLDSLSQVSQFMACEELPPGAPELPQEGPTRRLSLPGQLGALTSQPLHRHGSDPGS
Experimental: Briefly, Chinese hamster ovary (CHO) cells stably expressing the hERG channel were dislodged from tissue culture flasks and dispensed into PPC plates. […] During the recording, background leak currents were estimated by a 100 ms step to -80 mV from an initial holding potential of -70 mV and subtracted from the subsequent current measurement. The campaign was conducted in two phases using slight differences in recording protocol. In the first phase, the initial voltage pulse used a 100 ms step to -30 mV from a holding potential of -70 mV, a 2 s conditioning step to +25 mV, and a 2 s test step to -30 mV. During the second phase of the screen, the potential during the conditioning step was raised to +45 mV. In both phases of the campaign, a secondary voltage pulse was applied using the same parameters as the second phase initial pulse. The initial and secondary pulses were applied in the absence of compound, and upon application of 1 μM and 10 μM test concentrations. […]
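Also: peak tail current of the secondary pulse compared with the same well before compound.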

Compound	hERG current change (%, negative = inhibition) at 10uM [%]
O=C(CN1CCN(C(c2ccccc2)c2ccccc2)CC1)N1N=CCC1c1ccccc1 (centres unmarked)	-50.1
CCN(CC(=O)Nc1ccc2c(c1)OCCO2)Cc1cc(=O)n2ccsc2n1	3.88
CCS(=O)(=O)N1CCCC(C(=O)NCCN2CCC(Cc3ccccc3)CC2)C1 (centres unmarked)	-59.1
CN(C)C(CNC(=O)c1ccccc1C(F)(F)F)c1ccco1 (centres unmarked)	7.83
Cc1cc(Cn2nnc3ccccc32)c(O)c(C(C)(C)C)c1	19.3
O=C(CN(c1ccc([N+](=O)[O-])cc1)S(=O)(=O)c1ccccc1)N1CCCCC1	-61.9
Cc1nc2ccccc2c(=O)n1-c1cccc(O)c1	14.1
CSc1nc(Cc2ccccc2)nc2ccccc12	22.9
CCCCCc1n[nH]c2c1CCCC2	15.6
COC(=O)c1ccc(C(=O)NC2CC(C)(C)Cc3c2cnn3-c2ccc(F)cc2)nc1 (centres unmarked)	-23.4
C=CCc1ccccc1OCC(O)CN(CC)CC.Cl (centres unmarked)	-30.5
CN1CCN(S(=O)(=O)c2ccc(NC(=O)COc3ccccc3Cl)cc2)CC1	20.1
O=[N+]([O-])c1ccc(Cl)c(/C=N/N2CCN(Cc3ccc(Cl)cc3)CC2)c1	4.9
CCOC(=O)c1cnc2c(Cl)cccc2c1NCCN(C)C.Cl	-25.6
CC(=O)c1ccc(S(=O)(=O)N2CCCC(N(C)CCc3ccccn3)C2)cc1 (centres unmarked)	-65.3
Cc1ccccc1Nc1nnc(SCC(=O)Nc2ccccc2[N+](=O)[O-])s1	3.5
CC(NCc1ccc(S(N)(=O)=O)cc1)C(=O)Nc1cc([N+](=O)[O-])ccc1Cl (centres unmarked)	-45.8
O=C(COC(=O)c1ccccc1NS(=O)(=O)c1cccs1)NCC12CC3CC(CC(C3)C1)C2	5.15
CCN1CCN(Cc2ccc(NC(=O)c3cc(NC(=O)c4cc(-c5ccc(OC)cc5)n[nH]4)cc(OC)c3)cc2C(F)(F)F)CC1	11.9
Cn1cc(CN2CCC(Oc3ccc(C(=O)N4CCCCC4)cc3)CC2)cn1	8.81
CCOC(=O)COc1coc(CN2CCN(c3ccccc3)CC2)cc1=O	9.43

Compound	hERG current change (%, negative = inhibition) at 10uM [%]
C=CCNC(=O)c1cc2c(=O)n3cc(C)ccc3nc2nc1NCC1CCCO1 (centres unmarked)	-73
CC(C)c1ccc(/C=C(\NC(=O)c2ccccc2)C(=O)NCCCn2ccnc2)cc1	-78.2
CCCOc1ccc(-c2c(C(=O)N/N=C/c3ccccc3OCC)nnn2-c2nonc2N)cc1	22.7
COc1ccc(C2N(c3cc(Cl)ccc3OC)C(=O)C3CCCN32)cc1OC (centres unmarked)	-4.91
C#Cc1ccc(CN2CCC(Oc3ccc(C(=O)NCc4ccccn4)cc3)CC2)cc1	-25
CC(C(=O)NCC1CCCO1)n1cccc1C(=O)c1ccccc1 (centres unmarked)	15.1
COc1cc(CNCC(C)C)c(Br)cc1OCC(=O)NCc1ccccc1	-10.7
OC(CN1CCN(c2ccccn2)CC1)Cn1c2ccc(Cl)cc2c2cc(Cl)ccc21 (centres unmarked)	0.599
CC(C)NC(=O)Cn1c(SCC(=O)c2ccc(F)cc2)nc2ccccc21	6.27
COc1ccc(C2=NS(=O)(=O)N(C)C(C(=O)NCc3ccc(F)cc3)=C2)cc1OC	-59
Cn1ncc(Br)c1C(=O)N1CCCC1	19
CC(=O)Oc1ccc2oc(=O)c3c(c2c1)CCCN3C(=O)CN1CCOCC1	1.97
Cc1ccc(S(=O)(=O)NCCC(=O)NCc2ccccn2)cc1	11.1
Br.COc1ccc(-c2nc(NC3=NCCCCC3)sc2C)cc1	-26.6
Cc1ccc(S(=O)(=O)N2CCCC2)cc1C(=O)NCc1ccccn1	5.54
COc1ccc(C)cc1NC(=O)COC(=O)c1ccc2ccccc2n1	3.24
CCOc1cccc(=O)c2c(C)n(-c3ccc(C(=O)O)cc3)c(C)c12	32
O=C1CN(C(=O)CSc2nc3ccccc3c(=O)n2CCCN2CCOCC2)c2ccccc2N1	-19.7
CC(=O)Nc1ccc(CN2CCc3c([nH]c4ccccc34)C2c2ccccn2)cc1 (centres unmarked)	-38.5
COC(=O)C1=C(c2ccc(OC(F)(F)F)cc2)C[C@@H]2CC[C@H]1N2C(=O)N1CCCC1	-47.9
